Measurements as given in ChEMBL document CHEMBL4513135, “CO-ADD screening of IQOG CSIS (Spain) compounds”.
“And” between values parts separate entries of the source, which are not always exact repeats. Identical values can stand only once. Potency and affinity values are given separately.

Tests used:
Staphylococcus aureus = conditions: Concentration 32 ug.mL-1, ASSAY_TEST Inhibition of Bacterial Growth, detection method Absorption (OD600), MEDIA CAMHB, plate type 384well, NBS, CORNING #3640, time 18 hr
Escherichia coli = conditions: Concentration 32 ug.mL-1, ASSAY_TEST Inhibition of Bacterial Growth, detection method Absorption (OD600), MEDIA CAMHB, plate type 384well, NBS, CORNING #3640, time 18 hr

Structure (SMILES)	Inhibition (Staphylococcus aureus) [%]	Inhibition (Escherichia coli) [%]	Inhibition (Staphylococcus aureus; 32 ug/mL)	Inhibition (Escherichia coli; 32 ug/mL)
Cc1nn(-c2ccccc2)c2ncnc(NCc3ccccc3)c12	16.34	7.89	–	–
Cc1nc2c(cc1C#N)c(N)nn2C	30.49	0.08	–	–
CCCCCCC(C)NNC(=O)c1cc2ccccc2[nH]1 (centres undefined)	-0.84	6.64	–	–
CN(C)c1nc(N)c(C#N)cc1C#N.Cl	–	–	-10.37% and 5.36%	-3.96% and -19.68%
CCOC(=O)C1=C(C)OC(N)=C(C#N)C1c1cccnc1 (centres undefined)	-6.34	-11.43	–	–
COC(=O)/C(=C/c1ccc(O)cc1)NC(=O)c1ccccc1	4.82	15.96	–	–
Cc1n[nH]c2c1C(c1ccc([N+](=O)[O-])cc1)C(C#N)=C(N)O2 (centres undefined)	4.71	12.5	–	–
C#CCN(C)c1nc(NCCC2CCN(Cc3ccccc3)CC2)c(C#N)cc1C#N.Cl	16.92	-3.04	–	–
c1ccc(Cn2ccc3ccccc32)cc1	7.36	11.73	–	–
Cl.N#Cc1c(N)nc(NCCO)c(C#N)c1-c1ccccc1	32.81	-7.39	–	–
C#CCN(C)Cc1cc2cc(OCCCC3CCN(Cc4ccc(C#N)cc4)CC3)ccc2n1C	8.98	-18.18	–	–
O=C(N/N=C/c1c[nH]c2ccccc12)C(c1ccccc1)c1ccccc1	7.26	7.64	–	–
N#Cc1c(N)nc(NCCCCC2CCN(Cc3ccccc3)CC2)c(C#N)c1-c1ccccc1	9.74	-1.09	–	–
CC(=O)Oc1cccc(C=C2N=C(c3ccccc3)OC2=O)c1	11	13.2	–	–
C#CCN(C)Cc1cc2cc(OCOc3ccc4c(c3)cc(CN(C)CC#C)n4C)ccc2n1C	15.95	-10.88	–	–
NNC(=O)C1(NC(=O)c2ccccc2)CC1c1cccc(O)c1 (centres undefined)	12.61	5.57	–	–
COC(=O)C(NC(=O)c1ccccc1)=C(C)c1ccccc1	11.03	2.63	–	–
COc1ccccc1C1c2ccc3ccccc3c2OC(=NBr)C1(Br)C#N (centres undefined)	25.54	-9.86	–	–
COc1ccc2nc(Cl)c(C=O)cc2c1	–	–	19.77% and 20.88%	18.53% and 18.96%
CCC(Cc1ccccc1)NNC(=O)c1cc2ccccc2[nH]1 (centres undefined)	-3.17	-1.51	–	–
CC1=C(C(=O)N2[C@@H]3C[C@H]4CCC3(CS2(=O)=O)C4(C)C)C(c2ccccc2)C(C#N)=C(N)O1 (some centres undefined)	-1.02	15	–	–

Structure (SMILES)	Inhibition (Staphylococcus aureus) [%]	Inhibition (Escherichia coli) [%]	Inhibition (Staphylococcus aureus; 32 ug/mL)	Inhibition (Escherichia coli; 32 ug/mL)
COc1cc(C2C(C#N)=C(N)Oc3c2ccc2ccccc32)ccc1O (centres undefined)	50.2	-13.64	–	–
CS(=O)(=O)O[C@H]1CC[C@H](OS(C)(=O)=O)CC1	29.12	-5.59	–	–
CC(C)(C)OC(=O)Nc1ccc(Cl)cn1	37.58	-2.82	–	–
COc1ccc(C2C(C#N)=C(N)Oc3c2ccc2ccccc32)c(OC)c1 (centres undefined)	5.1	0.79	–	–
Cl.ClCCCC1CCNCC1	28.57	19.24	–	–
COc1nc(N)c(C#N)cc1C#N	18.25	-3.66	–	–
O=C1OC(c2ccccc2)=NC12CC2c1ccc([N+](=O)[O-])cc1 (centres undefined)	9.12	5.57	–	–
Nc1ccccc1C(=O)N/N=C/c1c[nH]c2ccccc12	7.31	5.27	–	–
N#Cc1c(N)nc(NC2CCN(Cc3ccccc3)CC2)c(C#N)c1-c1ccccc1	33.89	-2.79	–	–
N#Cc1cc2c(N)c3c(nc2nc1N1CCCCC1)CCCC3	29.29	3.13	–	–
O=C(Cc1c[nH]c2ccccc12)N/N=C/c1ccco1	4.9	-3.66	–	–
CCOC(=O)N/N=C/c1ccccc1	-2.34	-1.06	–	–
COc1nc2ccc(C)cc2cc1C=O	18.14	18.17	–	–
O=C(O)n1ccc2ccccc21	10.57	9.43	–	–
Cc1ccc(C2c3c(Cl)nnnc3Oc3ccc4ccccc4c32)cc1 (centres undefined)	36.97	16.16	–	–
O=C(N[C@H]1CC[C@@H](Br)[C@@H](Br)C1)C(F)(F)F	24.31	-25.88	–	–
COc1cc(C2CC2(N)C(=O)O)ccc1O (centres undefined)	4.38	-1.72	–	–
Cc1nc2c3cnn(-c4ccccc4)c3ncn2n1	15.5	11.4	–	–
COc1nc(N)c(C#N)c(-c2ccccc2)c1C#N	26.81	-3.07	–	–
COc1ccc(C2C(C#N)=C(N)Oc3ccc4ccccc4c32)cc1OC (centres undefined)	19.72	-23.42	–	–
N#Cc1cc2c(N)c3c(nc2nc1Cl)CCCC3	35.71	-0.19	–	–
